In PubChem BioAssay (NCI):
Compounds without any hit were thinned out: in the full panel of roughly 79,000, 15% have a hit. Calls of active or inactive are those of the source. No stated cut-off is given here; in the data, active means growth inhibition above about 70%; inactive means the rest.

How the values were obtained:
[1] = NCI Yeast Anticancer Drug Screen. Data for the sgs1 strain (AID 173);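 further: 0% = growth of vehicle-only control cultures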; conditions: S. cerevisiae sgs1 mutant, stronger effect = higher value
Outline: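 Screen format: yeast with repair or checkpoint alterations, compound exposure, growth read relative to vehicle.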

[2] = NCI Yeast Anticancer Drug Screen. Data for the mlh1 rad18 strain (AID 175); conditions: S. cerevisiae mlh1 rad18 strain growth inhibition, stronger effect = higher value
Outline: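 Vehicle-treated cultures served as the reference for growth inhibition in a yeast strain carrying DNA damage repair alterations exposed to each compound.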

[3] = NCI Yeast Anticancer Drug Screen. Data for the rad18 strain (AID 177); conditions: S. cerevisiae rad18 mutant growth inhibition, stronger effect = higher value
Outline: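 Test articles were incubated with altered yeast defective in DNA damage repair. Results are given as inhibition of growth versus vehicle.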

[4] = NCI Yeast Anticancer Drug Screen. Data for the rad52 strain (AID 147);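 further: 0% = growth of vehicle-treated control cultures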; conditions: S. cerevisiae rad52 mutant growth inhibition, stronger effect = higher value
Outline: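 Vehicle-treated cultures served as the reference for growth inhibition of compound-exposed yeast bearing a DNA repair mutation.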

[5] = NCI Yeast Anticancer Drug Screen. Data for the wt1 strain (AID 149);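 further: 0% = growth of vehicle-treated wt1 cultures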; conditions: S. cerevisiae wt1 strain (SPY 50644) growth inhibition, stronger effect = higher value
Outline: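 Measured: growth of wt1 yeast under compound versus vehicle treatment, reported as inhibition.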

[6] = NCI Yeast Anticancer Drug Screen. Data for the rad50EPP+ strain (AID 151);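 further: 0% = growth of vehicle-treated control cultures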; conditions: S. cerevisiae rad50 mutant strain, stronger effect = higher value
Outline: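 In this screen, rad50EPP+ yeast were exposed to compounds. Growth inhibition was scored against vehicle-treated controls.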

[7] = NCI Yeast Anticancer Drug Screen. Data for the rad50 strain (AID 155);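 further: 0% = growth of vehicle-only cultures of the same strain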; conditions: S. cerevisiae rad50 strain growth inhibition, stronger effect = higher value
Outline: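 Growth of the mutant yeast was measured after compound exposure and referenced to vehicle-treated cultures.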

[8] = NCI Yeast Anticancer Drug Screen. Data for the mec2-1 strain (AID 157); conditions: S. cerevisiae mec2-1 strain, stronger effect = higher value
Outline: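 Vehicle-treated cultures served as reference for growth inhibition of compound-exposed mec2-1 yeast.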

[9] = NCI Yeast Anticancer Drug Screen. Data for the rad14 strain (AID 159);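 further: 0% = growth of vehicle-treated control cultures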; conditions: S. cerevisiae rad14 strain growth inhibition, stronger effect = higher value
Outline: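 Here, inhibition of yeast growth was measured after compound exposure, using a strain with a genetic defect in DNA damage repair and vehicle-treated cultures as the reference.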

[10] = NCI Yeast Anticancer Drug Screen. Data for the sgs1 mgt1 strain (AID 161);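 further: 0% = growth of cultures given vehicle only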; conditions: S. cerevisiae sgs1 mgt1 strain, stronger effect = higher value
Outline: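 Genetically altered yeast, compound exposure, growth inhibition relative to vehicle.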

[11] = NCI Yeast Anticancer Drug Screen. Data for the CLN2oe strain (AID 163);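 further: 0% = growth of vehicle-only control cultures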; conditions: S. cerevisiae CLN2oe strain, stronger effect = higher value
Outline: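 Inhibition relative to vehicle-treated yeast is reported. Cells: strain with genetic alteration in cell-cycle control, grown with compound.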

[12] = NCI Yeast Anticancer Drug Screen. Data for the cln2 rad14 strain (AID 165);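 further: 0% = growth equal to vehicle treated cultures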; conditions: S. cerevisiae cln2 rad14 strain, stronger effect = higher value
Outline: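 Each compound was tested on cln2 rad14 yeast. Inhibition of growth was calculated against vehicle-exposed controls.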

[13] = NCI Yeast Anticancer Drug Screen. Data for the bub3 strain (AID 167); conditions: S. cerevisiae bub3 mutant strain, stronger effect = higher value
Outline: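 Whole-cell yeast assay. The mutant strain was incubated with compounds, and growth inhibition was determined by comparison with vehicle-treated cells.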

[14] = NCI Yeast Anticancer Drug Screen. Data for the wt2 strain (AID 169);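 further: 0% = growth of vehicle-treated yeast cultures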; conditions: S. cerevisiae wt2 strain growth inhibition, stronger effect = higher value
Outline: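 Inhibition of yeast growth was determined after compound treatment, normalised to controls receiving only vehicle.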

[15] = NCI Yeast Anticancer Drug Screen. Data for the mlh1 strain (AID 171);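 further: 0% = growth of vehicle-treated control cultures of the same strain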; conditions: S. cerevisiae mlh1 strain growth inhibition, stronger effect = higher value
Outline: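 Vehicle-normalised growth inhibition of a repair- or checkpoint-altered yeast strain following compound treatment.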

[16] = at 5.0 µM (retest, dose inferred, filed as 0.5)
[17] = at 50.0 µM (retest, dose inferred, filed as 5.0)

Measured: growth inhibition

CCc1[nH]nc(C(N)=O)c1N=NN(C)C
active: [1]; at 100.0 µM 88% | [2]; at 50.0 µM 70.7% | [3]; at 33.0 µM 85% | [3]; at 100.0 µM 96%
inactive: [1]; at 1.2 µM 0% | [1]; at 3.7 µM -5% | [1]; at 11.0 µM 15% | [1]; at 33.0 µM 53% | [2]; [16] -126% | [2]; [17] 1% | [3]; at 1.2 µM 1% | [3]; at 3.7 µM 6% | [3]; at 11.0 µM 28%

CC(C)c1[nH]nc(C(N)=O)c1N=NN(C)C
inactive: [4]; at 1.2 µM 3% | [4]; at 3.7 µM 4% | [4]; at 11.0 µM 40% | [5]; at 1.2 µM -5% | [5]; at 3.7 µM -4% | [5]; at 11.0 µM -8% | [5]; at 33.0 µM -7% | [5]; at 100.0 µM -1% | [6]; at 1.2 µM -1% | [6]; at 3.7 µM 15% | [6]; at 11.0 µM 37% | [7]; at 1.2 µM -5% | [7]; at 3.7 µM 3% | [7]; [16] -90% | [7]; at 11.0 µM 33% | [8]; at 1.2 µM 1% | [8]; at 3.7 µM -1% | [8]; [16] -46% | [8]; at 11.0 µM -10% | [8]; at 33.0 µM 4% | [8]; [17] -16% | [8]; at 50.0 µM 24.4% | [8]; at 100.0 µM 61% | [9]; at 1.2 µM -1% | [9]; at 3.7 µM 1% | [9]; at 11.0 µM 6% | [9]; at 33.0 µM 12% | [9]; at 100.0 µM 29% | [10]; [16] -47% | [10]; [17] 24% | [10]; at 50.0 µM 28.9% | [11]; at 1.2 µM -3% | [11]; at 3.7 µM -5% | [11]; at 11.0 µM -2% | [11]; at 33.0 µM -5% | [11]; at 100.0 µM 6% | [12]; [16] -55% | [12]; [17] -43% | [12]; at 50.0 µM 5.65% | [13]; at 1.2 µM -17% | [13]; at 3.7 µM -5% | [13]; [16] -63% | [13]; at 11.0 µM -5% | [13]; at 33.0 µM -14% | [13]; [17] -87% | [13]; at 50.0 µM -4% | [13]; at 100.0 µM -2% | [14]; at 1.2 µM -2% | [14]; at 3.7 µM -1% | [14]; at 11.0 µM -2% | [14]; at 33.0 µM -8% | [14]; at 100.0 µM 4% | [1]; at 1.2 µM -2% | [1]; at 3.7 µM -6% | [1]; at 11.0 µM 12% | [1]; at 33.0 µM 51% | [2]; [16] -101% | [2]; [17] 24% | [2]; at 50.0 µM 58.1% | [3]; at 1.2 µM 3% | [3]; at 3.7 µM 12% | [3]; at 11.0 µM 39%
active: [4]; at 33.0 µM 87% | [4]; at 100.0 µM 95% | [6]; at 33.0 µM 73% | [6]; at 100.0 µM 91% | [7]; at 33.0 µM 81% | [7]; [17] 83% | [7]; at 50.0 µM 91.5% | [7]; at 100.0 µM 93% | [1]; at 100.0 µM 84% | [3]; at 33.0 µM 80% | [3]; at 100.0 µM 94%

Nc1ccc2c(c1)sc1ccccc12
inactive: [4]; at 1.2 µM -3% | [4]; at 3.7 µM 2% | [4]; at 11.0 µM 3% | [4]; at 33.0 µM 30% | [5]; at 1.2 µM -5% | [5]; at 3.7 µM -7% | [5]; at 11.0 µM -10% | [5]; at 33.0 µM -11% | [6]; at 1.2 µM 1% | [6]; at 3.7 µM 13% | [6]; at 11.0 µM 38% | [7]; at 1.2 µM -20% | [7]; at 3.7 µM -1% | [7]; [16] -153% | [7]; at 11.0 µM 9% | [7]; at 33.0 µM 46% | [7]; [17] 54% | [8]; at 1.2 µM 1% | [8]; at 3.7 µM 0% | [8]; [16] -52% | [8]; at 11.0 µM -6% | [8]; at 33.0 µM 4% | [8]; [17] -24% | [8]; at 50.0 µM 33% | [9]; at 1.2 µM -3% | [9]; at 3.7 µM -6% | [9]; at 11.0 µM -1% | [9]; at 33.0 µM 15% | [10]; [16] -68% | [10]; [17] 40% | [10]; at 50.0 µM 63.1% | [11]; at 1.2 µM -2% | [11]; at 3.7 µM -5% | [11]; at 11.0 µM -3% | [11]; at 33.0 µM -5% | [13]; at 1.2 µM -6% | [13]; at 3.7 µM -4% | [13]; [16] -59% | [13]; at 11.0 µM 3% | [13]; at 33.0 µM 18% | [13]; [17] 40% | [14]; at 1.2 µM -1% | [14]; at 3.7 µM -2% | [14]; at 11.0 µM -4% | [14]; at 33.0 µM 0% | [15]; at 1.2 µM 9% | [15]; at 3.7 µM -4% | [15]; at 11.0 µM -5% | [15]; at 33.0 µM 21% | [1]; at 1.2 µM -1% | [1]; at 3.7 µM -1% | [1]; at 11.0 µM -2% | [1]; at 33.0 µM 46% | [2]; [16] -122% | [2]; [17] 38% | [3]; at 1.2 µM 0% | [3]; at 3.7 µM 6% | [3]; at 11.0 µM 27% | [3]; at 33.0 µM 56%
active: [4]; at 100.0 µM 99% | [5]; at 100.0 µM 99% | [6]; at 33.0 µM 89% | [6]; at 100.0 µM 98% | [7]; at 50.0 µM 85.4% | [7]; at 100.0 µM 99% | [8]; at 100.0 µM 99% | [9]; at 100.0 µM 98% | [11]; at 100.0 µM 95% | [13]; at 50.0 µM 92.5% | [13]; at 100.0 µM 99% | [14]; at 100.0 µM 99% | [15]; at 100.0 µM 99% | [1]; at 100.0 µM 99% | [2]; at 50.0 µM 94.2% | [3]; at 100.0 µM 99%
